Reference: PubChem BioAssay AID1259420 (Broad Institute, 2018)
Several values for one entry are separate records, joined by “and”; a condition that tells them apart may be missing. Equal values may be shown once. In all, about 1,000 compounds went through this assay and about 250 (25%) were called active. Roughly 31% stayed inconclusive and do not appear here. How the calls were made is not given here. The list is a sample of the results. Results with a measured potency or affinity are listed apart.

Assay: T. gondii intracellular growth, IFN-gamma absent, dose response, cell-based (AID 1259420);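 further: host cells were HeLa; final incubation lasted 72 hours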
Details: Toxoplasma gondii growth in host cells, no IFN-gamma; at 19.5 µM unless noted

| Compound | max activity |
| --- | --- |
| Cn1nc2c(c1C(=O)Nc1ccc(N3CCCCC3)c(F)c1)CCCC2 | 25.8% [at 10 µM] (inactive) |
| Cc1ccccc1-c1ccc([C@H]2[C@@H](CO)N3C(=O)CN(C(=O)c4ccncc4)C[C@@H]23)cc1 | -13.9% [at 0.16 µM] (inactive) |
| CN(C)C1CCN(Cc2cccc(C#N)c2)C(C(=O)O)C1 (stereo not given) | 8.23% (inactive) |
| Cc1nnsc1CN(C)Cc1[nH]c2ccc(F)cc2c1C | 12.6% [at 0.16 µM] (inactive) |
| CC(C)NC(=O)N1CC(=O)N2[C@H](CO)[C@H](c3ccc(/C=C/c4ccccc4)cc3)[C@@H]2C1 | 20.9% (inactive) |
| COc1ccc(-c2nc(NCCCN3CCCC3)c3ccccc3n2)cc1 | 7.2% (inactive) |
| COc1ccc(-c2ccc([C@H]3[C@H]4CN(Cc5ccccc5)CC(=O)N4[C@H]3CO)cc2)cc1 | 43.4% (inactive) |
| COc1ccc(-c2nc(NCCN3CCN(C)CC3)c3ccccc3n2)cc1 | 12.8% (inactive) |
| COc1ccc(-c2nc(NCCN3CCC(C)CC3)c3ccccc3n2)cc1 | 5.6% [at 10 µM] (inactive) |
| COc1ccc(-c2nc(NCCN3CCOCC3)c3ccccc3n2)cc1 | 8.12% (inactive) |
| CC(c1cc2ccccc2s1)N(O)C(N)=O (stereo not given) | -4.76% [at 5 µM] (inactive) |
| CN1[C@H](CO)[C@@H]2c3ccccc3N(C(=O)C3CCCCC3)C[C@@H]21 | -10.7% [at 0.3 µM] (inactive) |
| O=S(=O)(c1ccccc1)N1CCCCN2[C@@H](CO)[C@H](c3ccc(C#CC4CCCC4)cc3)[C@@H]2C1 | 49.6% (inactive) |
| C/C=C/c1ccc([C@@H]2[C@@H](CO)N3CCCCN(CCC(F)(F)F)C[C@@H]23)cc1 | 39.6% (inactive) |
| C/C=C/c1ccc([C@H]2[C@@H](CO)N3CCCCN(S(=O)(=O)c4ccc(OC)cc4)C[C@H]23)cc1 | 19.6% (inactive) |
| O=S(=O)(c1cccs1)N1CCCCN2[C@@H](CO)[C@@H](c3ccc(/C=C/c4ccccc4)cc3)[C@@H]2C1 | 38.2% (inactive) |
| CCC[C@@]1(CCc2ccccc2)CC(=O)C([C@H](CC)c2cccc(NS(=O)(=O)c3ccc(C(F)(F)F)cn3)c2)C(=O)O1 (stereo not given in full) | 6.55% [at 10 µM] (inactive) |
| Cc1ccc(-c2ccc([C@H]3[C@@H](CO)N4C(=O)CN(C(=O)NC(C)C)C[C@@H]34)cc2)cc1 | -19.8% [at 5 µM] (inactive) |
| COCCC(=O)c1cc2c(s1)CCN2Cc1cccnc1 | -10.9% [at 0.6 µM] (inactive) |
| CN1CCC(=C2c3ccccc3C=Cc3ccccc32)CC1 | 23.8% (inactive) |
| N#C[C@H]1[C@@H](c2ccc(-c3cccnc3)cc2)[C@@H](CO)N1C(=O)Nc1ccc(F)cc1 | 7.86% (inactive) |
| COc1cccc(C#Cc2ccc([C@H]3[C@@H](C#N)N(C(=O)c4ccccn4)[C@@H]3CO)cc2)c1 | 21.5% (inactive) |
| CCCNC(=O)N1C[C@@H]2N[C@H](C1)C2c1ccc(-c2ccccc2C)cc1 (stereo not given in full) | 14.1% (inactive) and 25.2% (inactive) |
| N#C[C@H]1[C@H](c2ccc(C#Cc3ccccc3F)cc2)[C@@H](CO)N1C(=O)c1cccnc1 | -12.3% [at 10 µM] (inactive) |

| Compound | max activity |
| --- | --- |
| COc1ccc(-c2ccc([C@H]3[C@H](C#N)N(C(=O)NC(C)C)[C@H]3CO)cc2)cc1 | 23.7% (inactive) |
| N#C[C@H]1[C@@H](c2ccc(C3=CCCCC3)cc2)[C@@H](CO)N1C(=O)Nc1ccccc1F | 15.8% [at 10 µM] (inactive) |
| N#C[C@@H]1[C@H](c2ccc(C#Cc3cccc(F)c3)cc2)[C@H](CO)N1C(=O)C1CCOCC1 | 23.4% (inactive) |
| N#C[C@H]1[C@H](c2ccc(C#Cc3cccc(F)c3)cc2)[C@@H](CO)N1C(=O)C1CCOCC1 | 10.6% (inactive) |
| CC(C)C#Cc1ccc([C@@H]2[C@H]3CN(S(=O)(=O)c4ccccc4)CC(=O)N3[C@H]2CO)cc1 | 15.9% (inactive) |
| CN1C[C@H]2CN(Cc3ccc4c(c3)OCO4)CCC[C@@]2(C(=O)O)C1 | -10.3% [at 5 µM] (inactive) |
| CS(=O)(=O)N1CC(=O)N2[C@H](CO)[C@@H](c3ccc(C#CCC4CCCC4)cc3)[C@@H]2C1 | 58.7% (inactive) |
| CC(C)C#Cc1ccc([C@H]2[C@H](CO)N3C(=O)CN(C(=O)NC4CCCC4)C[C@@H]23)cc1 | -11.2% (inactive) |
| COc1ccccc1-c1ccc([C@H]2[C@H](CO)N[C@@H]2C#N)cc1 | 29.5% (inactive) |
| COc1ccccc1C#Cc1ccc([C@@H]2[C@@H](CO)N3CCCCN(C(=O)C4CCC4)C[C@H]23)cc1 | 18.4% [at 10 µM] (inactive) |
| N#Cc1cccc(-c2ccc([C@@H]3[C@H]4CN(Cc5ccccc5F)CCCCN4[C@H]3CO)cc2)c1 | -16.7% [at 0.6 µM] (inactive) |
| N#Cc1cccc(-c2ccc([C@H]3[C@H]4CN(Cc5ccccc5F)CCCCN4[C@H]3CO)cc2)c1 | 25.1% (inactive) |
| COc1ccccc1C#Cc1ccc([C@H]2[C@@H](CO)N3CCCCN(C(=O)C4CCC4)C[C@@H]23)cc1 | -3.84% [at 0.16 µM] (inactive) |
| O=C(C1CCC1)N1C[C@@H]2N[C@H](C1)C2c1ccc(/C=C/c2ccccc2)cc1 (stereo not given in full) | -22.2% [at 0.3 µM] (inactive) |
| NCCNC(=O)c1nc(-c2ccc(Br)o2)no1 | 7.54% [at 0.08 µM] (inactive) |
| O=C(Cc1cccnc1)N1CC(=O)N2[C@@H](CO)[C@H](c3ccc(C4=CCCCC4)cc3)[C@@H]2C1 | 18.9% [at 0.16 µM] (inactive) |
| Cc1nc2c(cnn2-c2ccccc2)c(=O)n1-c1cccc2ccccc12 | -11.1% [at 10 µM] (inactive) |
| CCS(=O)(=O)N1CCc2nc(-c3cccc(F)c3)nc(NC3CC3)c2C1 | -10.7% [at 2.6 µM] (inactive) |
| COCC1(C(=O)N2CCc3c(nc(-c4ccccc4)[nH]c3=O)C2)CCC1 | 24.5% (inactive) |
| Cc1ccc(CN2C[C@@H]3C[C@H](C(=O)Nc4ccccc4)[C@@H](C2)O3)cc1 | 4.12% [at 0.6 µM] (inactive) |
| CC(C)CNC(=O)[C@H]1C[C@H]2CN(Cc3cccc(Cl)c3)C[C@H]1O2 | 13.8% [at 0.3 µM] (inactive) |
| CC(C)(C)c1nc2ccccc2c2nnc(SCc3ccccn3)n12 | 9.04% [at 0.3 µM] (inactive) |
| CN1CCN(Cc2cnc3n2CCN(CC2CCOCC2)C3)CC1 | 22.9% [at 1.2 µM] (inactive) |
| CN(C)C(=O)CN1CCOCC2(CCN(CC3CCOC3)CC2)C1 (stereo not given) | 12.7% (inactive) |

| Compound | max activity |
| --- | --- |
| CN1CCCN(C(=O)c2cc3c(c4ccccc4n3CC3CC3)n2S(C)(=O)=O)CC1 | 25.4% (inactive) |
| O=C(c1cnccn1)N1CC(=O)N2[C@H](CO)[C@H](c3ccc(/C=C/c4ccccc4)cc3)[C@@H]2C1 | 9.53% [at 10 µM] (inactive) |
| COC12CC(COC(=O)c3cncc(Br)c3)CN(C)C1Cc1cn(C)c3cccc2c13 (stereo not given) | -18.1% [at 1.2 µM] (inactive) |
| CC(=O)NCc1nnn2c1CN(c1ncccn1)CCC2 | -8.02% [at 0.6 µM] (inactive) and 9.77% [at 0.6 µM] (inactive) |
| COc1ccc(-c2ccc3c(c2)[C@@H]2[C@@H](CCN2C(=O)c2ccncc2)[C@H](CO)N3C)cc1 | -18.6% [at 5 µM] (inactive) |
| CCC(=O)N1CC[C@@H]2[C@@H](CO)N(C)c3ccc(-c4ccc(C#N)cc4)cc3[C@@H]21 | -14.1% [at 1.2 µM] (inactive) |
| CN1c2ccc(C#Cc3cccnc3)cc2[C@@H]2[C@@H](CCN2C(=O)c2cccc(F)c2)[C@H]1CO | 5.34% (inactive) |
| CCC(=O)N1CC[C@@H]2[C@H]1c1cc(-c3ccc(C#N)cc3)ccc1N(C)[C@H]2CO | -11.1% [at 0.6 µM] (inactive) |
| CC(C)NC(=O)N1CC[C@@H]2[C@H]1c1cc(-c3ccc(F)cc3)ccc1N(C)[C@H]2CO | 11.4% [at 10 µM] (inactive) |
| COc1cccc(-c2ccc3c(c2)[C@@H]2[C@@H](CCN2C(=O)c2ccccc2F)[C@@H](CO)N3C)c1 | 24% (inactive) |
| NC(N)=N/N=C/c1c(Cl)cccc1Cl | -13.6% [at 2.35 µM] (inactive) |
| C=CCN1C(=O)CCCC12CCCN(S(=O)(=O)Cc1ccccc1)C2 (stereo not given) | -8.38% [at 10 µM] (inactive) |
| CN(C)CCNC(=O)c1c2c(NCc3cccnc3)ncnc2n2ccccc12 | 8.13% [at 10 µM] (inactive) |
| CCN1Cc2c(C(=O)Nc3ccc(C)cc3)ncn2-c2ccccc2S1(=O)=O | -12.3% [at 0.16 µM] (inactive) |
| CC(C)N1c2ccc(F)cc2[C@@H]2CN(C(=O)c3ccco3)CC[C@H]21 | 9.4% (inactive) |
| Cc1ccccc1-c1ccc([C@@H]2[C@@H](CO)N3CCCCN(S(=O)(=O)Cc4ccccc4)C[C@H]23)cc1 | 6.43% [at 10 µM] (inactive) |
| Cc1ccoc1C(=O)N1CC[C@H]2CO[C@@H](CN3CCN(C)CC3)[C@@H]2C1 | -13% (inactive) |
| COc1ccc(C[C@H]2CN(C(=O)c3ccnn3C)CC[C@H]2OC)cc1 | -12.6% [at 5 µM] (inactive) |
| O=C(Nc1ccccc1)[C@@H]1[C@@H](CO)[C@@H]2Cn3c(ccc(C4=CCCCC4)c3=O)[C@@H]2N1Cc1cocn1 | -11.6% [at 10 µM] (inactive) |
| CCOCC1CC2(CCN(C(=O)COc3ccc(C)cc3)CC2)CO1 (stereo not given) | -10.4% [at 5 µM] (inactive) |
| CCN1CC2(CCN(C(=O)COc3ccccc3)CC2)COc2ccccc2S1(=O)=O | -3.38% [at 2.6 µM] (inactive) |
| CC(C)n1ncc(NC(=O)Cn2ccc(-c3ccc(C(F)(F)F)cc3)n2)n1 | -7.47% [at 0.3 µM] (inactive) |
